# Laboratory results as given in article PMC5540273 (PLoS ONE, 2017).
# Tested on: FYN
# Conditions: concentration: 1 μM, replicates: in singlicate; n = 1
# 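Also: KINOMEscan kinase panel screen.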
row,SMILES,%Inh
1,C[C@@H]1CC[C@H](C(=O)NC2CCCCC2)CN1c1cc(-c2ccc3c(N)n[nH]c3c2)nc(N)n1 [GSK2291363],21%
2,Cc1nc(N(C)[C@H]2CN(C(=O)CC#N)CC[C@H]2C)c2cc[nH]c2n1,2%
3,Nc1nccc2scc(-c3ccc4c(c3)CCN4C(=O)Cc3ccccc3)c12 [GSK2576924],33%
4,COc1cc(OC)cc(-c2cc3cnc(N)nc3nc2NC(=O)NC(C)(C)C)c1,1%
5,O=C(Nc1n[nH]c2cc(-c3ccccc3F)ccc12)C1CC1 [SB-733371],0%
6,CCCNC(=O)Nc1ccc(Oc2ncnc3ccn(C)c23)cc1,1%
7,COc1cc2ncn(-c3cc(OCc4ccncc4Br)c(C(N)=O)s3)c2cc1OC [GW854278],0%
8,Cc1nn2c(=O)cc(N3CCOCC3)nc2n1Cc1cccc(Cl)c1Cl [GSK2342769],0%
9,Cc1c(Cn2c(C)nn3c(=O)cc(N4CCO[C@H](C)C4)nc23)cccc1C(F)(F)F [GSK2373690],14%
10,COc1cc2nccc(Nc3ccc(OCc4ccc(NC(C)=O)cc4)cc3)c2cc1OC.Cl [GW440135],1%
11,Cc1cccc(-c2nc(Nc3ccc4c(cnn4C)c3)c3ccccc3n2)n1 [GW876731],9%
12,CCCC(=O)Nc1n[nH]c2ncc(-c3cccc4ccccc34)cc12 [SB-642057],42%
13,FC(F)(F)c1ccc(-c2ncn(CCCN3CCOCC3)c2-c2ccncc2)cc1 [SB-217780],10%
14,OCCCNc1nccc(-c2c(-c3cccc(C(F)(F)F)c3)nn3cc(C(F)(F)F)ccc23)n1 [GW630813],0%
15,COc1cc(Nc2nccc(N3CCC(NC(=O)C4COc5ccccc5O4)C3)n2)cc(OC)c1OC (stereo not shown) [GSK1379761],29%
16,CCc1ccc(-c2ccc3c(c2)-c2nn(C)cc2S(=O)(=O)N3C)cc1,5%
17,COc1cc(Nc2nccc(N3CCC(NC(=O)C(C)c4ccc(Cl)cc4)C3)n2)cc(OC)c1OC (stereo not shown) [GSK1379757],0%
18,CCS(=O)c1ccc(-c2coc3ccc(-c4nnc(C)o4)cc23)cc1 (stereo not shown),0%
19,O=C1NC(=O)C(c2ccccc2)=C1Nc1cccc(O)c1 [SB-390534],0%

row,SMILES,%Inh
1,COc1cccc(-n2cnc3c(N)ncnc32)c1 [SKF-97416],0%
2,COc1cc2ncn(-c3cc(OCc4ccncc4)c(C(N)=O)s3)c2cc1OC [GSK336313],35%
3,COC(=O)c1c(-c2ccccc2)c2cc(Br)ccc2c(=O)n1Cc1ccc(S(C)(=O)=O)cc1,0%
4,Nc1ncnc2c1ncn2-c1cccc(F)c1 [SKF-97560],0%
5,Nc1n[nH]c2nnc(-c3ccccc3)c(-c3ccccc3)c12 [GW554060],2%
6,Cc1ccc(-c2ccc3c(ccc4sc5c(c43)NC[C@@H](C)N=C5N(C)C)n2)cn1,0%
7,COc1cc2ncn(-c3cc(OCc4ccc(S(C)(=O)=O)cc4)c(C(N)=O)s3)c2cc1OC [GW869979],0%
8,Cl.NS(=O)(=O)c1cccc(Nc2cc(-c3ccc(F)cc3)n[nH]2)c1 [GW824645],0%
9,COc1cccc(C2=C(N(C)c3ccccc3)C(=O)NC2=O)c1 [SB-334865],13%
10,CCn1c(-c2ccoc2)nc2cnccc21 [SB-733887],47%
11,COc1cc2nccc(Nc3cccc(Oc4ccccc4)c3)c2cc1OC.Cl [GW284543],36%
12,CCC(=O)c1c(-c2ccccc2)c2cc(Cl)ccc2c(=O)n1Cc1cc(S(C)(=O)=O)n(CC(N)=O)n1,0%
13,CCn1c(-c2nonc2N)nc2ccccc21 [SB-693162/GW549034],0%
14,CN(C)c1cc(-c2ccc3c(N)n[nH]c3c2)nc(N)n1 [GSK2219329],11%
15,Cc1ccccc1COc1cc(-n2cnc3cc(Cl)ccc32)sc1C(N)=O [GW813349],0%
16,Cl.c1ccc(Cn2cnc3cc(Nc4ncnc5ccccc45)ccc32)cc1 [GW272142],10%
17,Nc1ncnc2c1ncn2-c1cccc2ccccc12 [SKF-97184],0%
18,COc1ccc(CNC(=O)NC2CCN(c3ccnc(Nc4ccc(F)cc4)n3)C2)cc1 (stereo not shown) [GSK1379706],20%
